# Compound activity: PubChem BioAssay, ICCB-Longwood Screening Facility, Harvard Medical School
# This is one part of a sample in which hits are shown more often than they occur.
# MgrA DNA FP – modulators of Staphylococcus aureus MgrA DNA binding | fluorescence polarization | inhibition, % (no concentration beside the values) | actives 0.13% (n = 84,000) | AID 602314; in the data active = inhibition above about 30%, passing the limit was not always enough;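 also: higher means less MgrA bound to DNA so lower polarization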
# Hits are given with their value; 0 = inactive; + = active, no number.
SMILES,MgrA DNA FP
O=c1cc(O)c2sc3nc(-c4ccco4)cc(C(F)(F)F)c3c2[nH]1,88
N/C(=N\C1=NC(C(F)(F)F)(C(F)(F)F)N=C(c2cccnc2)O1)Nc1ccccc1,0
O=C(Nc1nccs1)C(c1ccccc1)N1CCOCC1 (stereo not drawn),0
NC(=O)CN1c2ccccc2-c2ccccc2S1(=O)=O,0
CCN1CCCC1Cn1c(=S)[nH]c2ccccc2c1=O (stereo not drawn),0
O=C(c1ccc2c(c1)C(=O)N(Cc1ccco1)C2=O)N1CCOCC1,0
O=C(N/N=C/c1cc(Br)ccc1O)N/N=C/c1cc(Br)ccc1O,0
N#CC1(C#N)[C@H](c2ccoc2)[C@@H](C(=O)Oc2ccccc2)N2c3ccccc3C=C[C@@H]21,0
N#Cc1c(-c2ccccc2)cc[nH]c1=O,0
O=C(c1ccc2c(c1)OCCCO2)c1ccc2ccccc2c1,0
N#Cc1c(-c2ccco2)cc(-c2cccs2)[nH]c1=O,55
CC1=NN(c2ccc(Cl)c(C(=O)O)c2)C(=O)/C1=C\c1ccc(-c2ccccc2C(=O)O)o1,0
CCN(CC)Cc1cc(C2N(C(C)=O)c3cccc4cccc(c34)N2C(C)=O)ccc1O,0
O=C(OCC1c2ccccc2-c2ccccc21)ON1C(=O)CCC1=O,68
O=C(Nc1cccc(NC(=O)c2cccc(S(=O)(=O)N3CCCCC3)c2)c1)c1ccc(Br)cc1,0
O=C(O)C=Cc1ccc(O)c(O)c1,0
CS(=O)(=NS(=O)(=O)c1ccc(OC(F)(F)F)cc1)c1ccccc1 (stereo not drawn),0
Cc1ccc(-c2nn(-c3ccccc3)cc2/C=C2\SC(=S)NC2=O)cc1,0
CCOC(=O)/C=C(/C)Nc1ccc(OC)cc1,0
COC(=O)c1c(C)n(S(C)(=O)=O)c2ccc(N(C(C)=O)S(C)(=O)=O)cc12,0
C=C(C)C1Cc2cc(/C=C/C(=O)O)c(O)cc2O1 (stereo not drawn),54
Cn1c(CCCNC(=O)C2CCCCC2)nc2ccccc21,0
COc1cccc(=O)c2c(C)oc(C)c12,43.3
CCN1CC=C2C(C1)C(c1ccc(Cl)s1)C(C#N)=C(N)C2(C#N)C#N (stereo not drawn),42
COc1ccc(C(=O)CSc2nnc(-c3ccco3)c(-c3ccco3)n2)cc1,50.9
SMILES,MgrA DNA FP
NC(=O)CC(c1ccccc1)c1ccc2c(c1)OCO2 (stereo not drawn),0
CC(C)(O)C1Cc2cc(/C=C/C(=O)O)c(O)cc2O1 (stereo not drawn),0
O=C1c2cccc3c(N4CCCC4)ccc(c23)C(=O)N1c1ccccc1,0
O=C(CC1(O)C(=O)Nc2ccc(Br)cc21)c1ccc(-c2ccccc2)cc1 (stereo not drawn),0
CCOC(=O)/C(=C\Nc1ccc(F)cc1)S(=O)(=O)c1ccc(Cl)cc1,0
CCn1cc(CCCC(=O)NCCN2CCN(C)CC2)c2ccccc21,0
Cc1ccc(O)c(C(=O)CC(=O)c2cccs2)c1,0
O=C(c1cccc2c1NC(c1cccc([N+](=O)[O-])c1)C1CC=CC21)N1CCCC1 (stereo not drawn),0
O=C1CCCC2=C1C(c1cccs1)C1C(=O)c3ccccc3C1=N2 (stereo not drawn),0
O=C(O)c1cccc(NC(=O)C2CCCCC2C(=O)O)c1 (stereo not drawn),0
COC(=O)/C=C/c1ccc(SC)cc1,0
O=C(c1ccc(CS(=O)(=O)c2ccccc2)cc1)N1CCCC1,0
CCC(CO)NCc1ccc(-c2ccc(F)c(Cl)c2)o1 (stereo not drawn),0
Cc1ccc(C)n1CCC(=O)O,103
O=C1c2ccccc2C(=O)c2c(NC3CCCCC3)ccc(Nc3ccc(Oc4ccccc4)cc3)c21,0
CCOc1ccccc1C(=O)N(C)c1ccccc1,0
COc1ccccc1N1CCN(Cc2ccc(C(=O)NC(C)C)cc2)CC1,0
Cc1ccc(-c2ccc(/C=c3\sc4nc5ccccc5n4c3=O)o2)c(Br)c1,0
N#Cc1c(-c2ccco2)cc(-c2ccco2)[nH]c1=O,56
CCOC(=O)c1ccc(-c2ccc(/C=C3\C(=O)N(c4cccc(Cl)c4)N=C3C)o2)cc1,0
CN(C)S(=O)(=O)c1ccc(S(=O)(=O)N2CCC(c3nc4c(nnn4Cc4cccc(F)c4)c(=O)[nH]3)CC2)cc1,0
CC1=C(C#N)c2nc(N)c(C#N)c(C)c2/C1=C\c1ccc(-c2ccc(C(=O)O)cc2)o1,0
O=C(/C=N/O)Nc1ccc(Cl)cc1Cl,0
Cc1cc([N+](=O)[O-])cc([N+](=O)[O-])c1Sc1ccc(Cl)cc1,0
Cn1c(SCC(=O)c2ccc(F)cc2)nnc1-c1ccco1,0
SMILES,MgrA DNA FP
COc1ccc(-c2ccc(/C=c3\sc4nc5ccccc5n4c3=O)o2)c([N+](=O)[O-])c1,0
CC(C)c1ccc(/C=C/C(=O)O)cc1,0
CC1=C(C)C(=O)N(CCC(=O)O)C1=O,0
Cc1ccc(S(=O)(=O)/C(C#N)=C/c2ccccc2)cc1,0
O=c1cc(O)c2sc3nc(-c4ccccc4)ccc3c2[nH]1,0
CCC(C(=O)NC(C)c1ccc2c(c1)OCO2)c1ccccc1 (stereo not drawn),0
O=C1c2cccc3c(N4CCNCC4)ccc(c23)C(=O)N1c1ccc(Cl)cc1,59.8
O=S(=O)(c1ccccc1)c1ccc(N2CCCCC2)cc1,0
Nc1cccc2c1C(=O)c1ccccc1-2,53
Cc1ccc(-c2nn(-c3ccccc3)cc2/C=C2\SC(=S)N(CCCC(=O)O)C2=O)cc1,99
CCc1nnc(SCc2cc(=O)n3ccsc3n2)n1C,0
CCc1ccc(N2C(=O)/C(=C/c3ccc(OCC(=O)OC)c(OC)c3)C(=O)NC2=S)cc1,0
FC(F)(F)Oc1ccc(N=Cc2ccc(Cl)cc2)cc1,0
CN(C)/C=C/C=C/c1cc(=O)cc(/C=C/C=C/N(C)C)o1,99.7
O=C(/C=C/c1ccco1)/C=C/c1ccco1,98
O=C1C=C(NC2CCCC2)CC(c2ccccc2)C1 (stereo not drawn),0
Cc1ccc(C)n1C(CC(=O)O)c1ccc2c(c1)OCO2 (stereo not drawn),53
N#Cc1c(-c2cccs2)cc(-c2ccccc2)[nH]c1=O,0
CCOc1ccc(C=C2C(=O)OC(c3ccccc3)OC2=O)cc1 (stereo not drawn),0
Clc1ccsc1-c1ccn[nH]1,0
c1ccc(C(Sc2ccccn2)c2ccccc2)cc1,0
FC(F)(F)c1cc(-c2ccco2)nc(-n2cccn2)n1,0
Cc1cc2[nH]c(=O)c(=O)[nH]c2cc1S(=O)(=O)N1CCCc2ccccc21,0
CCOC(=O)Cc1cc(C)[nH]c1C(=O)OCC,0
COC(=O)c1sccc1O,0
SMILES,MgrA DNA FP
CSc1nnnn1-c1ccc(C(N)=O)cc1,0
NC(CO)C(=O)NNCc1ccc(O)c(O)c1O (stereo not drawn),0
Cc1cccc(C2=NN3C(=N)/C(=C\c4ccc5c(c4)OCO5)C(=O)N=C3S2)c1,0
O=C(O)c1cc(N2N=C(C(F)(F)F)/C(=C/c3ccc(-c4ccccc4)o3)C2=O)ccc1Cl,58
N#Cc1c(NC(=O)c2ccccc2)oc(-c2ccccc2)c1-c1ccccc1,0
CCC(=O)N1c2ccc(S(=O)(=O)NC3CCCCC3C)cc2CC1C (stereo not drawn),0
CCCCN(CC)C(=O)Nc1ccc2c(c1)N(CC)C(=O)c1ccccc1S2,0
CCOc1ccc(C(=O)CSc2nnc(-c3ccco3)c(-c3ccco3)n2)cc1NC(=O)CC,91.9
O=C(Cn1nnc(-c2cccnc2)n1)N(c1ccccc1)c1ccccc1,0
O=C1c2c(O)ccc(O)c2C(=O)c2c(NCCNCCO)ccc(NCCNCCO)c21,47
Nc1ccc(C(O)C(O)CO)cc1 (stereo not drawn),0
